Experimental data: PubChem BioAssay (NCATS)
Inconclusive results are not listed. Unmarked numbers belong to inactive results. Calls come from the whole dose curve; as a rule, active = well fitted curve in the direction sought with a large enough effect; inconclusive = small, poorly fitted or top-dose-only effect, or another doubt; inactive = no such curve, though single readings can be large or run the other way.

What follows are compounds tested against Glucagon-like peptide 1 receptor (Homo sapiens) (UniProt P43220) (assay: qHTS of GLP-1 Receptor Agonists: LOPAC Validation (AID 624148;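 note: luminescence from a luciferase reporter switched on by cAMP; 0% is about no effect; higher luminescence signal means agonism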)). Conditions: GLP-1R agonist cell assay; series mostly up to 46.1 µM; activation: at the top concentration.
Chain of Glucagon-like peptide 1 receptor (Homo sapiens) (P43220 whole entry, looked up): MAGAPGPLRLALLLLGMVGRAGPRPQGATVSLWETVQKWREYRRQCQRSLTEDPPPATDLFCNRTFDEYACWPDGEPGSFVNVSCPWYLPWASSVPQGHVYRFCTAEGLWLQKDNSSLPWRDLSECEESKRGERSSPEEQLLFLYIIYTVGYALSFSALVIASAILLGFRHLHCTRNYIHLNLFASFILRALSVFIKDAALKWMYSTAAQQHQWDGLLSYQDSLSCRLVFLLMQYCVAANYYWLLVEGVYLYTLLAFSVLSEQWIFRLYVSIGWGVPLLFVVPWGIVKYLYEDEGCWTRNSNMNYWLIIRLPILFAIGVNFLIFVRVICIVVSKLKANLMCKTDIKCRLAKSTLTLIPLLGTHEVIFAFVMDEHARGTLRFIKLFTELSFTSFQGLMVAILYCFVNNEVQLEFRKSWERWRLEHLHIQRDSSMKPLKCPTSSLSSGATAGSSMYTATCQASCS
From the text: The overall goal of this project was to develop a novel assay for discovering small molecule ligands for class B1 G protein-coupled receptors (GPCRs). Very few agonists (or inverse agonists) with generally weak activity for this entire group of physiologically important receptors are known to date. To establish proof-of-principle that this critical bottleneck can be overcome with a suitable screening approach, our studies focused on the class B1 receptor for glucagon-like peptide-1 (GLP-1R), a potential therapeutic target for diabetes and neurodegenerative disease.
The assay was developed in a "mix and measure" format using a cell-based functional readout. Toward this goal, stably transfected HEK293 cell clones were established that co-express (i) a cAMP-responsive luciferase reporter gene, and (ii) GLP-1Rs that upon ligand interaction either stimulate (agonists) or inhibit (inverse agonists) luciferase activity. In different cell lines to be used for screening, expressed GLP-1Rs are specifically optimized for high sensitivity detection of either weak agonists (hypersensitive receptor) or inverse agonists (constitutively active receptor mutant). In addition, control cell lines were developed that express either the cAMP-responsive reporter gene without recombinant GLP-1Rs (enabling initial exclusion of GLP-1R independent effects of candidate probes), or the reporter gene together with wild type GLP-1Rs (for confirmation of probe activity at this receptor), or the reporter gene in combination with the constitutively active orphan receptor GPR119 (enabling initial exclusion of GLP-1R independent inhibitory effects of candidate inverse agonists).
To that end, this assay was optimized for 1536-well format and screened against the MLSMR.
NIH Molecular Libraries Probe Production Network [MLPCN]
NIH Chemical Genomics Center [NCGC]
PI Name: Martin Beinborn, Tufts Medical Center
In a white solid 1536-well plate, 6 uL of cells are dispensed in DMEM without phenol red, 10% Nu serum, and 1% pen-strep medium. The plates are then incubated for 12 hours at 37 deg C at 5% CO2 before 23 nL of compounds are added. After a 4-6 hr incubation at37 deg C and 5% CO2, 3 uL of detection reagent are added and after a 12 min incubation at RT, a luminescent read is obtained on the ViewLux.

| SMILES | activation [%] |
| --- | --- |
| C[N+]1(CCCCC[N+]2(C)CCCC2)CCCC1 | 1.54 |
| N[C@H](CO)C(=O)O | -2.04 |
| CN1C2CCC1CC(OC(=O)c1c[nH]c3ccccc13)C2 (centres undefined) | -1.37 |
| CC1(C)CCC(NC(=O)[C@@H](N)CCC(=O)O)CC1 | -1.23 |
| CC[C@H](C)C(=O)O[C@H]1CCC=C2C=C[C@H](C)[C@H](CC[C@@H]3C[C@@H](O)CC(=O)O3)[C@H]21 | -1.27 |
| C1CCc2nnnn2CC1 | 11.8 |
| CC(C)C[C@H]1C(=O)N2CCC[C@H]2[C@]2(O)O[C@](NC(=O)[C@@H]3C=C4c5cccc6[nH]c(Br)c(c56)C[C@H]4N(C)C3)(C(C)C)C(=O)N12 | 5.03 |
| CC(C)COC(=O)OCN1C(=O)CN(CCN2CC(=O)N(COC(=O)OCC(C)C)C(=O)C2)CC1=O | -1.84 |
| COc1cc(NS(C)(=O)=O)ccc1Nc1c2ccccc2nc2ccccc12 | -0.55 |
| CCCn1c(=O)[nH]c(=O)c2[nH]cnc21 | -1.66 |
| Oc1ccc(O)cc1 | -0.897 |
| CNCCC(Oc1ccccc1C)c1ccccc1 (centres undefined) | -1.2 |
| COC(=O)[C@H]1[C@H]2C[C@H]3c4[nH]c5ccccc5c4CCN3C[C@H]2CC[C@@H]1O | -0.505 |
| Nc1cc(Cl)c(NC2=NCCN2)c(Cl)c1 | 0.521 |
| C[C@@H]1C(=O)NC2=Nc3cccc(Cl)c3CN21 | 5.49 |
| O=C(O)c1cc2cc(Cc3cccnc3)ccc2o1 | 0.879 |
| COc1cc2c(cc1O)CC[C@@H]1[C@@H]2CC[C@]2(C)[C@@H](O)CC[C@@H]12 | 10.5 |
| N[C@@H](Cc1cnc[nH]1)C(=O)O | -0.951 |
| CC(CCc1ccccc1)NCC(O)c1ccc(O)c(C(N)=O)c1 (centres undefined) | 6.74 |
| C[C@]12CC[C@@H]3c4ccc(O)cc4CC[C@H]3[C@@H]1CC[C@@H]2O | 4.45 |
| CC(=O)O[C@H]1C[C@@H]2CC[C@@H]3[C@H](CC[C@@]4(C)[C@H]3C[C@H]([N+]3(C)CCCCC3)[C@@H]4OC(C)=O)[C@@]2(C)C[C@@H]1[N+]1(C)CCCCC1 | -0.504 |
| CNCCC=C1c2ccccc2CCc2ccccc21 | 6.4 |
| CCCC1O[C@@H]2C[C@H]3[C@@H]4CCC5=CC(=O)C=C[C@]5(C)[C@H]4[C@@H](O)C[C@]3(C)[C@]2(C(=O)CO)O1 (some centres undefined) | -1.07 |
| O=C1CCC(c2ccc(-n3ccnc3)cc2)=NN1 | 7.37 |
